Data on 29 compounds can be found in ChEMBL document CHEMBL3988442, “University of Dundee, Small-Polar-MMV Screening Library” (2021).

Hit rate of the full screen: of about 69,000 compounds, about 420 (0.61%) showed an effect of 50% or more. Shown is part of a subset that was picked to be rich in strong results.

The test deals with T1, Histidine--tRNA ligase (Leishmania infantum) (UniProt A4I591).
T1 sequence (whole entry): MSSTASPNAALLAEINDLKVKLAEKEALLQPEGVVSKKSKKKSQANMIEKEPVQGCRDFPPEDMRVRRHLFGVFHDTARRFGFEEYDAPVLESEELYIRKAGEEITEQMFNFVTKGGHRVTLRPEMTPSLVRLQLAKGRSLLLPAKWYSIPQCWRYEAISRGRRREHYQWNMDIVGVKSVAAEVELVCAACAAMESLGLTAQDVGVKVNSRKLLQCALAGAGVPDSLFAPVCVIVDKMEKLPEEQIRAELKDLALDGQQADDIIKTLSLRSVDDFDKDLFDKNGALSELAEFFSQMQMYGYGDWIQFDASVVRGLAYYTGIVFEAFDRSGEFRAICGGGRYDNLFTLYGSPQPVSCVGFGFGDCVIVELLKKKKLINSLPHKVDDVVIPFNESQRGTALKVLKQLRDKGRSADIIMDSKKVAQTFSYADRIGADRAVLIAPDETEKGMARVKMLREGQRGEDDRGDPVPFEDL
Put plainly: Leishmania infantum Histidine tRNA synthetase (LdHisRS). Format: functional. Set-up: scale not given: in the data most compounds retested in dose-response had high values. Particulars: 30 µM.
As to `Cc1ccoc1C(=O)N1C[C@H](OCC2CC2)[C@H]2OCCC[C@H]21`, the Percent Effect came to 2.65%.
To `CCN1C[C@H]2[C@@H](C1)N(S(=O)(=O)c1ccccc1)CC[C@H]2OC` belongs 24%.
To `CC(C)[C@H](NC(=O)N1CCC(Cc2ccccc2)CC1)C(=O)O` belongs -2.5%.
Under `CNC(=O)[C@H]1C[C@@H]2CN(S(=O)(=O)c3ccccc3)C[C@@H]2N1C(C)=O` stands 14.2%; under `CCCc1nc(CN2CCOC(CNc3cccnn3)C2)cs1` (centres undefined), 69%; under `CNC(=O)CN1CC[C@H]2CN(C(=O)c3cccn3C)C[C@H]2C1`, 2.78%.
For `O=S(=O)(CCCn1cncn1)Cc1ccc(F)cc1Cl`, the Percent Effect was 109%.
To `O=C(CS(=O)(=O)Cc1csc(-c2ccc(F)cc2)n1)NCC1CC1` belongs 48.2%; to `COc1ccc(CC(=O)N2CC[C@@H]3NC(=O)CC[C@@H]32)cc1`, 8.77%; to `CCn1cc(CNc2ccc(Br)c(OC)c2)cn1`, 16.9%.
To `Cc1ccc(S(=O)(=O)N[C@H](CO)C(C)C)cc1N(C)C` belongs 53%; to `Cc1cccc(CO[C@@H]2CC[C@H]3[C@H]2OCCN3Cc2cc(C)on2)n1`, 22.2%; to `Cc1nccn1-c1ccc(NS(=O)(=O)c2cccnc2)cn1`, 33.7%.
For `Cc1cc(C(=O)N2C[C@@H]3COC[C@]3(CN(C)C)C2)sc1C`, the Percent Effect turned out to be -39.3%.
Under `Cn1cc(CN2CCC[C@]3(C(=O)O)CN(c4ncccn4)C[C@@H]3C2)cn1` stands 27.8%; under `Cc1cccc(CN2C(=O)CO[C@@H]3CN(CCO)C[C@H]32)c1`, 15.4%; under `CC(=O)N1CCN(C(=O)Cc2cnc(-c3c(Cl)cccc3Cl)s2)CC1`, -1.1%.
To `CO[C@@H]1CC[C@H]2[C@H]1OCCN2Cc1ccc(F)c(F)c1` belongs 8.33%.
As for `COCCOC(=O)N1CCN2C[C@@H](CO)[C@H](c3ccccc3)[C@H]2C1`, the Percent Effect came to 2.04%.
Under `Cc1nc(CN(C)C2CCN(Cc3nc4ccccc4s3)C2)no1` (centres undefined) stands 25.8%.
Under `COCCOc1ccccc1C(=O)N1CCCCC1c1nccs1` (centres undefined) stands 50%; under `O=C(NCC1(O)CCC1)c1c(O)cc(F)cc1F`, -2.17%; under `COCC(=O)N1CC[C@]2(O)CCN(Cc3cccnc3OC)C[C@@H]2C1`, 17.1%.
To `CCn1nc2c(cc1=O)CN(Cc1nc(CCOC)no1)CC2` belongs 23.4%; to `COc1ccc(C2CC(=O)Nc3nc(N4CCOCC4)sc32)c(OC)c1` (centres undefined), 115%.
With `O=C(NC[C@@]1(COc2cnccn2)C[C@@H](O)[C@@H](O)C1)C1CCCC1`, the Percent Effect is 18.9%.
Under `CC(C)Oc1ccccc1C1CC(=O)Nc2c1cnn2C` (centres undefined) stands -14.3%; under `CN(C)c1ncc(-c2c(-c3ccccc3)ncn2C(CO)C(=O)O)cn1` (centres undefined), 72.8%.
To `CNC(=O)[C@H]1CO[C@H]2CCN(Cc3ccc4ccccc4n3)C[C@H]2C1` belongs 10.5%.
